# Measurements reported in PubChem BioAssay AID463187 (University of Pittsburgh Molecular Library Screening Center, 2010).
# The whole screen tested about 220,000 compounds, of which about 1,500 (0.68%) were called active.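 The calls were made as follows: active = Hck-Nef kinase inhibition above about 50% (limit read from the data); inactive = inhibition below that limit.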 Many of the other results were omitted from the sample, so actives are more common in it than they were.
# Target: Tyrosine-protein kinase HCK (Homo sapiens) (UniProt P08631)
# Assay: inhibitors of Nef-activated human Hck kinase, primary screen, biochemical, Z-Lyte FRET, 384-well, Hck-YEEI (AID 463187);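 also: 0% = DMSO with Hck plus Nef and 100% = Hck alone without Nef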
# Settings: Recombinant Hck-YEEI plus Nef, Z-Lyte FRET kinase assay; at 20 µM; active compounds read high
# Tyrosine-protein kinase HCK (Homo sapiens), sequence (P08631 whole entry, looked up): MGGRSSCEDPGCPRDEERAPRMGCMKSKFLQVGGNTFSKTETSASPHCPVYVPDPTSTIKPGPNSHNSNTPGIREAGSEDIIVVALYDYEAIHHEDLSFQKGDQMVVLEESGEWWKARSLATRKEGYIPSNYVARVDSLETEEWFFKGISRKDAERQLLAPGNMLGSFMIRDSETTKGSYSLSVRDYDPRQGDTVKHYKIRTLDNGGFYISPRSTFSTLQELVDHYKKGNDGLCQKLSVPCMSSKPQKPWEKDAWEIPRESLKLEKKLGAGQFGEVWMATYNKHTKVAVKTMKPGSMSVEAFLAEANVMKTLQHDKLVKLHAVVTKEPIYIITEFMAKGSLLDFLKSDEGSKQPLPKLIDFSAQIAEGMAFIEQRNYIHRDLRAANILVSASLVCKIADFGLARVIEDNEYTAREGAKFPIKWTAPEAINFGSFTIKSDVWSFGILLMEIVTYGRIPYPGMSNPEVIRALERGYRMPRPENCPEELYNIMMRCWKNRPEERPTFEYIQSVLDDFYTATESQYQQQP
row,Structure (SMILES),inhibition
1,COc1cc(Cn2c(N)c(C(=O)NCc3ccco3)c3nc4ccccc4nc32)cc(OC)c1OC,66.7% (active)
2,O=C(Cn1c(=O)n(CC2CS2)c2ccccc21)N1CCCCC1 (stereo not given),-9.69% (inactive)
3,CC1=C(C(=O)Nc2ccccc2)S(=O)(=O)CCO1,26.8% (inactive)
4,CSc1nc2ccc(C)cc2c(=O)n1-c1cccnc1,4.59% (inactive)
5,CCOC(=O)c1c(N)n(Cc2ccccc2)c2nc3ccccc3nc12,9.2% (inactive)
6,O=C1NC(=O)N(Cc2ccco2)C(=O)/C1=C\c1ccc(-c2ccc(F)cc2)o1,59.4% (active)
7,Cc1cccc(N2C(=O)NC(=O)/C(=C\c3cnn(-c4ccccc4)c3)C2=O)c1,5.24% (inactive)
8,COc1cccc(N2C(=O)NC(=O)/C(=C\c3ccc([N+](=O)[O-])s3)C2=O)c1,92.8% (active)
9,O=C1NC(=O)N(c2ccccc2)C(=O)/C1=C/c1ccc([N+](=O)[O-])s1,20.3% (inactive)
10,Cc1cc(/C=C2/C(=O)NC(=O)N(Cc3ccco3)C2=O)c(C)n1-c1ccc(C(=O)O)cc1,49.2% (inactive)
11,O=C(N/N=C/c1c(O)n(Cc2ccccc2)c(=O)[nH]c1=O)c1ccccc1,1.83% (inactive)
12,CCOC(=O)c1c(N)n(CCN2CCOCC2)c2nc3ccccc3nc12,-2.81% (inactive)
13,O=C1NC(=O)N(Cc2ccco2)C(=O)/C1=C\c1cccn1CCOc1ccccc1,27.2% (inactive)
14,CNC(=O)O/N=C(\N)Cc1csc2ccccc12,13.9% (inactive)
15,Cc1cccc(NC(=O)OC2CN3CCC2CC3)c1 (stereo not given),13.5% (inactive)
